This note sets out measurements from PubChem BioAssay (NCI).

Compounds without any hit were thinned out: in the full panel of roughly 83,000, 20% have a hit.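 96-well plates, one dose, 48 hours. Percent growth reported; active if below 10.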 Unmarked numbers belong to inactive results. Active and inactive are the calls of the source.

Some test systems named below: RPMI-8226 leukemia; OVCAR-8 ovarian; OVCAR-5 ovarian; OVCAR-4 ovarian; SK-OV-3 ovarian; IGROV1 ovarian; NCI/ADR-RES ovarian; T-47D breast; BT-549 breast; MDA-MB-435 melanoma; SW-620 colon; MCF7 breast; HCT-116 colon; HCC-2998 colon; HS 578T breast; OVCAR-3 ovarian; KM12 colon.
Common to all, as to assay: NCI-60 one-dose screen, 48 h (100 = growth as untreated, 0 = no growth, -100 = all killed)
What all share (details): 10 µM unless noted

Take `NC(=O)SCC(=O)Nc1ccccc1-c1ccccc1`: the growth in the assay with RPMI-8226 leukemia was 99.8%; in the assay with OVCAR-8 ovarian, 111%; with OVCAR-5 ovarian, 104%; in the assay with OVCAR-4 ovarian it was 111%; in the assay on SK-OV-3 ovarian it was 131%; in the assay on IGROV1 ovarian, 133%. Moreover, the growth was 106% with NCI/ADR-RES ovarian; 132% in the assay on T-47D breast; 89.4% with BT-549 breast; 109% in the assay with MDA-MB-435 melanoma; 115% in the assay with SW-620 colon; 94.8% in the assay on MCF7 breast. For the same compound, the growth in the assay on HCT-116 colon was 87.4%; in the assay with HCC-2998 colon it was 95.5%.

Regarding `CC12CCCCC1C(C(N)=O)C(=O)O2` (stereo unspecified), the growth with RPMI-8226 leukemia was 106%; in the assay with OVCAR-8 ovarian, 102%; in the assay on OVCAR-5 ovarian, 112%; in the assay with OVCAR-4 ovarian, 101%; with SK-OV-3 ovarian, 107%; with IGROV1 ovarian, 119%. Moreover, the growth is 110% in the assay on HS 578T breast; 102% in the assay on NCI/ADR-RES ovarian; 114% in the assay on T-47D breast; 113% with BT-549 breast; 120% in the assay on MDA-MB-435 melanoma; 104% in the assay with SW-620 colon. Also, the values for the growth with MCF7 breast, with HCT-116 colon and with HCC-2998 colon were 99.3%, 112% and 99.6%, respectively.

With `CCOC(=O)c1c2c(c(C)n1Cc1ccc(OC)cc1)-c1nc(N)ncc1CC2`, the growth with RPMI-8226 leukemia was 119%; with OVCAR-8 ovarian, 115%; in the assay on OVCAR-5 ovarian, 103%; in the assay with OVCAR-4 ovarian it was 112%; with SK-OV-3 ovarian it was 107%; with OVCAR-3 ovarian, 104%. Besides, the growth is 111% in the assay on HS 578T breast; 104% with NCI/ADR-RES ovarian; 105% with T-47D breast; 119% in the assay on BT-549 breast; 110% in the assay with MDA-MB-435 melanoma; 100% in the assay with SW-620 colon. Also, the growth was 106% in the assay on MCF7 breast, 94.8% in the assay on HCT-116 colon, 80.3% in the assay on HCC-2998 colon and 109% with KM12 colon.

In the case of `S=C(c1ccccc1)N1CCN(c2cccc(Cl)c2)CC1`, the growth in the assay on RPMI-8226 leukemia was 86.9%; in the assay on OVCAR-8 ovarian, 102%; with OVCAR-5 ovarian, 97.2%; in the assay on OVCAR-4 ovarian, 120%; in the assay on SK-OV-3 ovarian, 103%; in the assay with IGROV1 ovarian, 107%. In addition, the growth was 103% in the assay with NCI/ADR-RES ovarian; 96.9% with T-47D breast; 105% in the assay on BT-549 breast; 81.5% in the assay with MDA-MB-435 melanoma; 98.5% in the assay with SW-620 colon; 109% with MCF7 breast. Moreover, the growth is 106% in the assay on HCT-116 colon, 105% in the assay with HCC-2998 colon and 92.5% in the assay on KM12 colon.

`O=C1OCC/C1=C\OCCCO/C=C1\CCOC1=O`: the growth is 105% in the assay with RPMI-8226 leukemia; 106% in the assay on OVCAR-8 ovarian; 107% in the assay on OVCAR-5 ovarian; 99.5% with OVCAR-4 ovarian; 114% in the assay on SK-OV-3 ovarian; 110% with OVCAR-3 ovarian. For the same compound, the growth is 112% in the assay on HS 578T breast; 104% in the assay on NCI/ADR-RES ovarian; 103% in the assay on T-47D breast; 96.9% in the assay with BT-549 breast; 104% in the assay on MDA-MB-435 melanoma; 109% in the assay on SW-620 colon. In addition, the growth was 104% in the assay on MCF7 breast, 109% with HCT-116 colon, 114% with HCC-2998 colon and 114% in the assay on KM12 colon.

Regarding `Cc1cc(NC(=O)Nc2cccc3ccccc23)no1`, the growth with RPMI-8226 leukemia was 102%; in the assay with OVCAR-8 ovarian, 105%; in the assay on OVCAR-5 ovarian, 98.9%; in the assay with OVCAR-4 ovarian, 103%; in the assay on SK-OV-3 ovarian it was 103%; in the assay on OVCAR-3 ovarian, 113%. Further, the growth in the assay with HS 578T breast is 107%; in the assay on NCI/ADR-RES ovarian, 103%; in the assay on T-47D breast it was 87.6%; in the assay with BT-549 breast, 79.9%; in the assay on MDA-MB-435 melanoma it was 101%; with SW-620 colon, 109%. Moreover, the growth in the assay on MCF7 breast is 84%; with HCT-116 colon, 95%; with HCC-2998 colon, 104%; with KM12 colon it was 112%.

Take `CCOC(=O)c1c(NC(=O)C2CCCCC2C(=O)O)sc2c1CCCC2` (stereo unspecified): the growth in the assay on RPMI-8226 leukemia was 105%; in the assay with OVCAR-8 ovarian, 96.7%; in the assay with OVCAR-5 ovarian it was 106%; with OVCAR-4 ovarian, 100%; in the assay with SK-OV-3 ovarian, 97.9%; in the assay with IGROV1 ovarian it was 105%. For the same compound, the growth with OVCAR-3 ovarian was 106%; in the assay with NCI/ADR-RES ovarian it was 106%; in the assay on T-47D breast it was 103%; in the assay on BT-549 breast, 102%; in the assay on MDA-MB-435 melanoma it was 97.4%; in the assay on SW-620 colon, 101%. In addition, the growth was 98.1% in the assay on MCF7 breast, 109% with HCT-116 colon, 110% in the assay with HCC-2998 colon and 109% in the assay with KM12 colon.

As for `CC(=O)Oc1c(C)c(OC(C)=O)c2c(c1C(C)=O)OC1CC(=O)C(C(C)=O)=C(O)C21C` (stereo unspecified), the growth in the assay with RPMI-8226 leukemia is 78.3%; in the assay on OVCAR-8 ovarian it was 105%; with OVCAR-5 ovarian, 102%; in the assay on OVCAR-4 ovarian it was 99%; in the assay with SK-OV-3 ovarian, 98.2%; in the assay on OVCAR-3 ovarian, 118%. Also, the growth in the assay with HS 578T breast is 109%; with NCI/ADR-RES ovarian it was 80.7%; in the assay with T-47D breast, 103%; in the assay with BT-549 breast it was 90.4%; in the assay with MDA-MB-435 melanoma, 105%; in the assay with SW-620 colon, 105%. Moreover, the growth with MCF7 breast was 97%; in the assay on HCT-116 colon it was 100%.

Turning to `O=C(Nc1ncc([N+](=O)[O-])s1)c1cccc([N+](=O)[O-])c1`, the growth with RPMI-8226 leukemia is -6.2% (active); with OVCAR-8 ovarian, 43.1%; with OVCAR-5 ovarian it was 87.6%; in the assay with OVCAR-4 ovarian, 40.5%; with SK-OV-3 ovarian it was 64.1%; in the assay on OVCAR-3 ovarian, 21.3%. Moreover, the growth in the assay with HS 578T breast is 49.2%; in the assay on NCI/ADR-RES ovarian, 39.9%; with T-47D breast, 24.7%; in the assay with BT-549 breast, 35.8%; with MDA-MB-435 melanoma it was 31.4%; in the assay with SW-620 colon, 73.4%. In addition, the growth with MCF7 breast is 50.7%; in the assay on HCT-116 colon it was 34.1%; with HCC-2998 colon, 28.7%; with KM12 colon, 62.9%.

Regarding `OC(CCC(O)(c1ccccc1)c1ccccc1)(c1ccccc1)c1ccccc1`, the growth is 35.5% in the assay with RPMI-8226 leukemia; 84.7% in the assay on OVCAR-8 ovarian; 97.2% in the assay on OVCAR-5 ovarian; 99.4% with OVCAR-4 ovarian; 103% with SK-OV-3 ovarian; 90.7% in the assay on IGROV1 ovarian. Moreover, the growth with HS 578T breast is 75.1%; with NCI/ADR-RES ovarian, 68.9%; in the assay with T-47D breast, 94.1%; in the assay with BT-549 breast, 121%; in the assay on MDA-MB-435 melanoma, 69.9%; in the assay with SW-620 colon it was 69.6%. Besides, the growth in the assay on MCF7 breast was 87.3%; in the assay on HCT-116 colon, 80.5%; with HCC-2998 colon it was 83.4%; in the assay with KM12 colon it was 75%.

Turning to `O=C1NC(=O)/C(=C\c2ccccc2)C2=C1CCCC2`, the growth in the assay on RPMI-8226 leukemia is 51.3%; in the assay with OVCAR-8 ovarian, -6.04% (active); in the assay with OVCAR-5 ovarian it was 80%; with OVCAR-4 ovarian, 91.2%; in the assay with SK-OV-3 ovarian, 152%; in the assay on OVCAR-3 ovarian it was -73.9% (active). Besides, the growth in the assay on HS 578T breast is 35.2%; in the assay with NCI/ADR-RES ovarian it was 61.2%; in the assay with T-47D breast, 198%; in the assay with BT-549 breast, 35%; in the assay on MDA-MB-435 melanoma, -76.3% (active); in the assay on SW-620 colon, -50.2% (active). In addition, the growth in the assay with MCF7 breast was -49% (active); with HCT-116 colon, 18.8%; in the assay with HCC-2998 colon, 123%; with KM12 colon, 18%.

Take `O=C(Nc1ccncc1)C(=O)c1cn(S(=O)(=O)c2cccc(F)c2)c2ccccc12`: the growth with RPMI-8226 leukemia was 30.1%; with OVCAR-8 ovarian it was 45%; in the assay on OVCAR-5 ovarian, 73.9%; with OVCAR-4 ovarian it was 67.2%; in the assay with SK-OV-3 ovarian, 93.8%; in the assay with IGROV1 ovarian, 40.6%. In addition, the growth with OVCAR-3 ovarian is 23.5%; with NCI/ADR-RES ovarian, -11.2% (active); with T-47D breast, 31.6%; with BT-549 breast, 27.8%; in the assay on MDA-MB-435 melanoma, -1.83% (active); in the assay with SW-620 colon it was 21.7%. For the same compound, the growth with MCF7 breast was 5.06% (active); in the assay with HCT-116 colon, 19.5%; in the assay on HCC-2998 colon, 66.2%; in the assay on KM12 colon it was 27.6%.

On to `C=C(C)[C@H]1CC/C(C)=C/CC[C@]2(C)O[C@H]2CC/C(COC(C)=O)=C\C1=O`, for which the growth in the assay on RPMI-8226 leukemia is -80.2% (active); with OVCAR-8 ovarian, 107%; in the assay with OVCAR-5 ovarian it was 98.7%; in the assay on OVCAR-4 ovarian, 123%; in the assay on SK-OV-3 ovarian, 111%; with IGROV1 ovarian, 74.4%. The growth is 164% in the assay with OVCAR-3 ovarian; 102% with NCI/ADR-RES ovarian; 95.1% in the assay on T-47D breast; 95.2% in the assay on MDA-MB-435 melanoma; 109% in the assay with SW-620 colon; 110% in the assay with MCF7 breast. In addition, the growth was 95% in the assay on HCT-116 colon, 103% in the assay with HCC-2998 colon and 143% with KM12 colon.
